# The source made the active and inactive calls. No rule for the calls is given here.
# System: Aerobactin synthetase IucA (Klebsiella pneumoniae hvKP1)
# Assay: IucA enzyme inhibition, primary screen, biochemical, Spectrum library (AID 1346200);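 also: 100% = wells without compound and 0% = wells lacking enzyme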
# Settings: malachite green pyrophosphate, A620, at 8 µM, active compounds read low
row,SMILES,activity remaining
1,C=C(C)[C@@H]1CC[C@]2(CO)CC[C@]3(C)[C@H](CCC4[C@@]5(C)CC[C@H](O)C(C)(C)C5CC[C@]43C)C12 (some centres undefined),93.4% (inactive)
2,CCCCCCCCCCCC[C@H](C(=O)O)[C@@H](C)C(=O)O,115% (inactive)
3,Nc1ccc(S(=O)(=O)c2ccc(N)cc2)cc1,109% (inactive)
4,CCCCCCc1ccc(O)cc1O,124% (inactive)
5,Nc1ncnc2c1ncn2C1O[C@H](COP(=O)(O)O)[C@@H](O)[C@H]1O (some centres undefined),98% (inactive)
6,COc1ccc2c(c1)OC[C@@H](Cc1ccc(OC)c(OC)c1)[C@H]2O,109% (inactive)
7,CC1=CC(=O)c2ccccc2C1=O,117% (inactive)
8,CON,103% (inactive)
9,CC1=C2[C@](C)(C=CC1=O)C[C@H](O)[C@H]1[C@H](C)C(=O)O[C@]21C,107% (inactive)
10,COc1cc2c(cc1OC)-c1c(oc3cc(O)cc(O)c3c1=O)CO2,90.7% (inactive)
11,CO[C@H]1[C@@H](O)[C@@H](C)O[C@H](O[C@H]2CCC3(C)C4CCC5(C)[C@@H](C6=CC(=O)OC6)CC[C@]5(O)[C@@H]4CC[C@]3(O)C2)[C@@H]1O (some centres undefined),113% (inactive)
12,CC1(C)C(=O)C=C[C@@]2(C)C1CC(=O)[C@]1(C)C2CC[C@@]2(C)[C@H](c3ccoc3)OC(=O)[C@H]3O[C@]321 (some centres undefined),116% (inactive)
13,CC(=O)O[C@]1(C(C)=O)CCC2C3C=C(Cl)C4=CC(=O)[C@@H]5C[C@@H]5[C@]4(C)C3CC[C@@]21C (some centres undefined),101% (inactive)
14,O=C(O)c1ccccc1OP(=O)(O)O,116% (inactive)

# Source: PubChem BioAssay
